NS1 inh = influenza NS1 inhibition. Potency, µM (top dose mostly 46.1 µM), inactives show at the top dose activity, positive = more growth. 270,000 compounds, 0.4% hits; calls by dose curve; note: actives are rising curves; nearly all actives have a fitted effect of over 50% in size
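S. cerevisiae expressing influenza A NS1, grown in glucose, washed, then diluted 1:100 into pH 6.0 -URA galactose medium with 23 nl compound. Growth recovery read as OD600; NS1-free strain serves as control.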
AMA1-RON2 inh = disrupts binding of P. falciparum AMA1 to RON2. AID 720542. 360,000 compounds, 0.2% hits. Potency, µM (highest dose often 58.2 µM), for the others: top-dose activity change, negative = inhibition, most hits filed as inhibitors. AlphaScreen AMA1-biotinylated RON2 peptide binding;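 note: 0% = vehicle wells and -100% = peptide control; nearly all actives have a fitted effect of over 45% in size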
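AMA1 (3D7) with his tag at 25 nM final met compounds first, then biotinylated RON2 peptide at 25 nM; detection used donor plus acceptor beads, 10 µg/mL apiece, read by AlphaScreen after 30 min at room temperature.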
Giardia FBPA inh = blocks Giardia fructose-bisphosphate aldolase activity. A8B2U2. Potency, µM (series often up to 59.6 µM), inactives show at the top dose activity, negative = inhibition, hits mostly inhibitors. 290,000 compounds, 0.71% hits. purified Giardia FBPA; note: % is set by controls: 0 for no effect and ±100 for the full control effect; nearly all actives have a fitted effect of over 55% in size
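Giardia FBPA (40 nM reagent) was preincubated 10 min at RT with compound (up to 57.5 uM final), then substrate plus GAPDH/TPI/NAD/arsenate coupling system with diaphorase/resazurin was added; resorufin fluorescence (525/598 nm) was read after 20 min.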
TbPYK inhibitor = T. brucei pyruvate kinase inhibition; Q57TT1; TbPYK enzyme, Kinase-Glo Plus ATP luminescence, 45 min; Potency, µM (series often up to 76.8 µM), inactives show top-dose activity, negative = inhibition, hits mostly inhibitors; 410,000 compounds, 0.12% hits; note: % is set by controls: 0 for no effect and ±100 for the full control effect; nearly all actives have a fitted effect of over 50% in size
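Glycolytic pyruvate kinase of T. brucei was incubated with substrate, test compound and 130 uM ADP for 45 minutes at room temperature. Luminescent Kinase-Glo Plus signal was measured after 10 minutes.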
LmPK inh = blocks Leishmania mexicana pyruvate kinase activity; Potency, µM (top dose mostly 57.5 µM), for the others: top-dose activity change, negative = inhibition, hits mostly inhibitors; purified LmPK, Kinase-Glo ATP luminescence, 1 h; 290,000 compounds, 0.37% hits; AID 1721; note: % is set by controls: 0 for no effect and ±100 for the full control effect
Target sequence (Q27686 whole entry, looked up): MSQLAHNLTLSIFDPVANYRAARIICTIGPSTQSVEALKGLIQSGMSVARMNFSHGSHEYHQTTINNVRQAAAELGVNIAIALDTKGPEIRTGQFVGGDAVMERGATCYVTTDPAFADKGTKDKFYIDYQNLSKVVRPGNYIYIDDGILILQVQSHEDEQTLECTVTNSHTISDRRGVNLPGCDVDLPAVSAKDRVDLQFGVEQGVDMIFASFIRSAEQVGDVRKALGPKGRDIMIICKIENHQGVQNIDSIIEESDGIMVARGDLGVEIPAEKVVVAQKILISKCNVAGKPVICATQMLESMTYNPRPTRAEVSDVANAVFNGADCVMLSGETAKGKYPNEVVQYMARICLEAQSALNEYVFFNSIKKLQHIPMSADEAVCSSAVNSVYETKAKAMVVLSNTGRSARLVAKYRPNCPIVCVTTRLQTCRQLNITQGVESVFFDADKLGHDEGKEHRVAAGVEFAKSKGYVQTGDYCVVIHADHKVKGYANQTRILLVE
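Pyruvate kinase activity monitored as ATP production (luciferase luminescence). Conditions: 0.1 nM enzyme, 0.5 mM PEP, 0.1 mM ADP, 1 h, RT; normalized against uninhibited and no-enzyme wells.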
* hit, by the source's call; ? = inconclusive; · = no result shown; [ ] = dose if it differs, or a comment. Compounds with a hit are over-represented: about 1.2% of the library has one in this group of screens. Unless noted, calls come from the whole dose curve; as a rule, active = well fitted curve in the direction sought with a large enough effect; inconclusive = small, poorly fitted or top-dose-only effect, or another doubt; inactive = no such curve, though single readings can be large; an effect the other way counts as inactive or inconclusive. Potency is the fitted concentration of half-maximal effect.

SMILES | NS1 inh | AMA1-RON2 inh | Giardia FBPA inh | TbPYK inhibitor | LmPK inh
CN(C)c1ncc2nc(-c3ccc(F)cc3)c(=O)n(CCC#N)c2n1 | · | · | 0.0% | 0.0% | ·
COc1ccc(C(=O)O/N=C(/C)c2cccs2)cc1 | -166.1% | -2.0% | -8.4% | 25.1µM* | 3.55µM*
Cc1[nH][nH]c(=O)c1C(c1ccc(-c2ccc(C(=O)O)cc2)o1)c1c(C)[nH][nH]c1=O | 12.2% | 4.4% | 5.61µM* | ? | -17.0%
CC1(C)S[C@@H]2[C@H](NC(=O)C(C(=O)Oc3ccc4c(c3)CCC4)c3ccccc3)C(=O)N2[C@H]1C(=O)O (stereo partly specified) | · | · | · | 0.6% | ·
CC1CCN(CC(=O)NCc2ccco2)CC1 | -0.4% | 0.2% | 1.3% | 1.2% | 4.2%
CCn1c(-c2ccccc2)c[nH]c1=S | 8.9% | -2.4% | -6.6% | ? | 14.1µM*
Cc1cc(C)nc(SC2CC(=O)N(c3ccc(C)c(C)c3)C2=O)n1 (stereo unspecified) | 8.2% | 4.5% | 0.6% | 2.7% | -0.3%
COc1ccc(N2CCN(C(=O)c3cccnc3SCc3cccc(Br)c3)CC2)cc1 | · | 31.6µM* | -5.5% | -3.1% | -5.4%
CN(C)c1ccc(-n2cccc2)cc1 | 0.2% | 20µM* | 4.1% | -12.8% | 1.4%
Cc1ccc(C(=O)N(C)CC(=O)Nc2ccc(Cl)c(C(F)(F)F)c2)cc1S(=O)(=O)N1CCCCC1 | · | -4.0% | · | 1.0% | ·
Cc1[nH]ccc(=O)c1OCc1ccccc1 | 5.7% | 5.4% | 0.8% | 0.1% | 1.8%
C[C@H](NC(=O)N1CCc2nc(COc3ccccc3)c3c(c2C1)CO[C@@H](C)C3)c1ccccc1 | · | · | 1.8%[12.9 µM] | · | -1.5%[11.5 µM]
COCCOCCn1c(/C=C/c2ccccc2)nc2ccccc21 | -5.5% | 6.6% | ? | -6.9% | 14.1µM*
COc1ccc(C(=O)O/N=C(\C)c2nccs2)cc1 | -51.5% | 9.9% | 0.9% | ? | 7.94µM*
Clc1ccc(/C=C/c2nc3ccccc3[nH]2)cc1 | -60.7% | 8.0% | -11.7% | ? | 8.91µM*
CCCCC1=CC2=C(OC(C)=O)C(=O)C(C)(OC(=O)C3CCCC3)C(=O)C2=CO1 (stereo unspecified) | · | · | -22.0% | · | ·
COc1ccc(NC(=S)NCCN2CCC(C)CC2)cc1Cl | 10.2% | -20.3% | 14.1µM* | -29.9% | 2.1%
S=c1[nH]nc(-c2ccc(Br)o2)n1Cc1ccccc1 | -14.6% | 13.2% | 6.1% | 10µM* | ?
Cc1ccc(S(=O)(=O)Nc2c(O)ccc3ccccc23)cc1 | · | ? | · | -13.9% | ·
CCC(=O)N1CC2(CC(c3cccc(NC(=O)CC(c4ccccc4)c4ccccc4)c3)=NO2)C[C@H]1C(N)=O (stereo partly specified) | -5.3% | -0.4% | -2.1% | -7.8% | 2.5%
COc1ccc2[nH]c(C)c(CN3CCCCC3)c(=O)c2c1 | 3.9% | 8.6% | -0.6% | -0.7% | 5.1%
Nc1ccc(O)c(C(=O)O)c1 | · | · | 3.54µM* | -12.1% | ·
O=C(CN1CCC(NC(=O)c2ccccc2F)CC1)Nc1ccc2c(c1)OCO2 | 2.3% | 6.2% | 2.2% | 5.8% | 8.5%
COc1ccc(C)cc1NC(=O)CSc1ccc(-c2ccccn2)nn1 | -126.0% | 20µM* | · | -7.2% | -1.9%
CN1C(=O)C(C)(C)c2cc(S(=O)(=O)NCc3ccc(C(=O)Nc4ccc(Cl)cc4)cc3)ccc21 | · | · | · | -1.7% | ·
O=C(O)c1ccccc1-c1ccc(/C=C2\SC(=O)N(c3ccccc3)C2=O)o1 | 11.7% | -3.2% | -3.3% | 0.2% | 2.2%
O=C(Cn1sc2ccccc2c1=O)Nc1ccc(Br)cc1 | · | 9.5% | · | 7.94µM* | ·
CC(c1ccccc1)n1c(-c2ccc(C(C)(C)C)cc2)n[nH]c1=S (stereo unspecified) | -50.5% | 84.9% | 12.2% | -19.1% | -17.5%
Cn1cccc1/C=N/n1c(-c2ccc(C(C)(C)C)cc2)n[nH]c1=S | -55.1% | -1.8% | · | ? | 20µM*
COc1ccc(-n2c(-c3cccc(C)c3[N+](=O)[O-])n[nH]c2=S)cc1 | 7.3% | 92.8% | -0.5% | ? | ?
